# Measurements from paper PMC7862700, “An all-to-all approach to the identification of sequence-specific readers for epigenetic DNA modifications on cytosine”.
# Tests used:
# Assay in all cases: DAPPL (digital affinity profiling via proximity ligation, sequencing); 10 mM Tris-HCl pH 7.5, 50 mM NaCl, 1 mM DTT, 4% glycerol, room temperature, 30 min; GST-TFs on glutathione beads, 16-mer random dsDNA library, 0.1% formaldehyde crosslink after washing; high values mean tight binding
# FLI1 = target: T1, FLI1 (Homo sapiens, UniProt Q01543 1-452); details: protein: recombinant; tags: N-terminal GST; dsDNA, one strand shown
# T1 sequence: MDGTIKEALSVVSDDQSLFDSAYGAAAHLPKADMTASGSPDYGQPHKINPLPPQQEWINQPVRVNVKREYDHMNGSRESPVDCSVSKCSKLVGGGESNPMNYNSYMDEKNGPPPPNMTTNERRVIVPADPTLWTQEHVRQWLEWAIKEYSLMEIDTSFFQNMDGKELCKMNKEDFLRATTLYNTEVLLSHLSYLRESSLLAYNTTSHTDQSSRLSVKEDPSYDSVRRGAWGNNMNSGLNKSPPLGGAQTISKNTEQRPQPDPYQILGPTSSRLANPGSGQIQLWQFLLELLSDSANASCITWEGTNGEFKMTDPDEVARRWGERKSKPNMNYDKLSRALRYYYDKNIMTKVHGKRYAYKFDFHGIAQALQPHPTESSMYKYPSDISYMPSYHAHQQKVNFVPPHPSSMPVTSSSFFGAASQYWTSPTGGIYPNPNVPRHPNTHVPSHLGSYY
# Method in brief: (§1)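 Binding signal is given per hexamer as its read frequency for a factor divided by its frequency in the tag-only sample. GST-fused human transcription factors were expressed in yeast, captured on glutathione beads, barcoded with DNA and pooled with that sample, then incubated with 200 nmole of a 16-mer random double-stranded DNA library in Tris/NaCl/DTT/glycerol buffer for 30 min at room temperature. The pools were then washed, crosslinked, proximity-ligated, amplified by PCR and sequenced on an Illumina NextSeq500.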
# ELK1 = target: T2, ELK1 (Homo sapiens, UniProt P19419 1-428); details: protein: recombinant; tags: N-terminal GST; dsDNA, one strand shown
# T2 sequence: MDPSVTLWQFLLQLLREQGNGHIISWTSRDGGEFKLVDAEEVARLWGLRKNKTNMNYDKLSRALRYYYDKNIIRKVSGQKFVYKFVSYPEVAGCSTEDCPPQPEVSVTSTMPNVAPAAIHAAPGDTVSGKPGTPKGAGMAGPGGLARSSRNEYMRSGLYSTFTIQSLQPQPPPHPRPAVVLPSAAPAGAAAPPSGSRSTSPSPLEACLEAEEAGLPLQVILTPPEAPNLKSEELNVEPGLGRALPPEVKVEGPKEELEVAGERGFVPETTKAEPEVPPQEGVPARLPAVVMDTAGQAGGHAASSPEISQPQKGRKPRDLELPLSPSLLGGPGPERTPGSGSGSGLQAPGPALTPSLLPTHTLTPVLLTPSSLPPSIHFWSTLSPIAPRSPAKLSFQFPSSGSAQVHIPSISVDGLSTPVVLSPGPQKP
# Method in brief: as §1
# GABPA = target: T3, GABPA (Homo sapiens, UniProt Q06546 1-454); details: protein: recombinant; tags: N-terminal GST; dsDNA, one strand shown
# T3 sequence: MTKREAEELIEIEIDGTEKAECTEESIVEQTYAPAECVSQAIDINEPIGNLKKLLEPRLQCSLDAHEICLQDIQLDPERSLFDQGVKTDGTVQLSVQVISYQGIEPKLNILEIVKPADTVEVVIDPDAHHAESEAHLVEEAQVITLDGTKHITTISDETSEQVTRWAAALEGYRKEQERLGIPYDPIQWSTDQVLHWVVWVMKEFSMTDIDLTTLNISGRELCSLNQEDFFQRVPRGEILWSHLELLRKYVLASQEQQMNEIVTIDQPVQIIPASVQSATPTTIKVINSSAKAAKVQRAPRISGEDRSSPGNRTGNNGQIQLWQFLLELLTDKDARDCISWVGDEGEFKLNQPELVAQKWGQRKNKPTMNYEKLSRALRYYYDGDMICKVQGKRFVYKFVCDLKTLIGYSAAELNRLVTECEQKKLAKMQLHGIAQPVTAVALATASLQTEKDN
# Method in brief: as §1
# ERG = target: T4, ERG (Homo sapiens, UniProt P11308 1-479); details: protein: recombinant; tags: N-terminal GST; dsDNA, one strand shown
# T4 sequence: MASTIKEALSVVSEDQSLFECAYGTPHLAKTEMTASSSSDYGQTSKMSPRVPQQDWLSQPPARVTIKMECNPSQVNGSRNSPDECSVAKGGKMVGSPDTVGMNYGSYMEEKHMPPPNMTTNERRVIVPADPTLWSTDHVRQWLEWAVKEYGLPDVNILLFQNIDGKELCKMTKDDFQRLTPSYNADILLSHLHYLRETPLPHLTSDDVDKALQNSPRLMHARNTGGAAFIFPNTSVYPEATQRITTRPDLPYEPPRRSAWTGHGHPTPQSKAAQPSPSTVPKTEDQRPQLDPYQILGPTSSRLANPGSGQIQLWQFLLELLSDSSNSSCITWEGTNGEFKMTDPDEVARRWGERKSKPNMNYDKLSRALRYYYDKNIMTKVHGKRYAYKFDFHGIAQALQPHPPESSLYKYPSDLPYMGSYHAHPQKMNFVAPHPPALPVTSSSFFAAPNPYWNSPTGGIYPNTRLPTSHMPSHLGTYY
# Method in brief: as §1
# ELF1 = ELF1 (Homo sapiens, UniProt P32519 1-619); details: protein: recombinant; tags: N-terminal GST; dsDNA, one strand shown
# ELF1, sequence (P32519 whole entry): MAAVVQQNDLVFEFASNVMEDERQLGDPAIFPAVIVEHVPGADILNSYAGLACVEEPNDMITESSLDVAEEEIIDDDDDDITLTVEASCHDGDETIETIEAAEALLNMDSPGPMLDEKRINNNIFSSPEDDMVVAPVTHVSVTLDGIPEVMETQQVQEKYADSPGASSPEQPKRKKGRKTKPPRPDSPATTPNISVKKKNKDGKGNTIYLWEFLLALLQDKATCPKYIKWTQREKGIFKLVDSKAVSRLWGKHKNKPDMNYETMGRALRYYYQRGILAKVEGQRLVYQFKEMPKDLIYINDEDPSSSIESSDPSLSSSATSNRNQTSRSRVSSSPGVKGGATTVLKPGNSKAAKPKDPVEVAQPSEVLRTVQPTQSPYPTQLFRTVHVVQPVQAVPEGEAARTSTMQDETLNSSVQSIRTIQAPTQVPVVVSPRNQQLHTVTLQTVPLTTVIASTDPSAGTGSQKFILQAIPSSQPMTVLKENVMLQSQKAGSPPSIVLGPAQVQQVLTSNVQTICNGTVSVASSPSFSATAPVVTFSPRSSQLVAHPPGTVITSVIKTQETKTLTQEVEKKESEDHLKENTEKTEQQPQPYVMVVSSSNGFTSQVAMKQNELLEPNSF
# Method in brief: as §1
# EHF = target: T5, EHF (Homo sapiens, UniProt Q9NZC4 1-300); details: protein: recombinant; tags: N-terminal GST; dsDNA, one strand shown
# T5 sequence: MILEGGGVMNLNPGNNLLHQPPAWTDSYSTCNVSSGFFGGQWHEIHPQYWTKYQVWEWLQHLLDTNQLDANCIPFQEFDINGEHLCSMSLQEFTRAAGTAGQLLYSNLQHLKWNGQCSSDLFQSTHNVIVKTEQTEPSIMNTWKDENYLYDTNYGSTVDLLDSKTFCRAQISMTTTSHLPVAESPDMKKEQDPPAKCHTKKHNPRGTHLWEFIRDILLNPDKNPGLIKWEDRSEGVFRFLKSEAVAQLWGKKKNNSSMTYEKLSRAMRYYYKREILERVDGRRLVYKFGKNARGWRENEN
# Method in brief: as §1
# SPI1 = SPI1 (Homo sapiens, UniProt P17947 1-270); details: protein: recombinant; tags: N-terminal GST; dsDNA, one strand shown
# Method in brief: as §1
# SPIB = SPIB (Homo sapiens, UniProt Q01892 1-262); details: protein: recombinant; tags: N-terminal GST; dsDNA, one strand shown
# SPIB, sequence (Q01892 whole entry): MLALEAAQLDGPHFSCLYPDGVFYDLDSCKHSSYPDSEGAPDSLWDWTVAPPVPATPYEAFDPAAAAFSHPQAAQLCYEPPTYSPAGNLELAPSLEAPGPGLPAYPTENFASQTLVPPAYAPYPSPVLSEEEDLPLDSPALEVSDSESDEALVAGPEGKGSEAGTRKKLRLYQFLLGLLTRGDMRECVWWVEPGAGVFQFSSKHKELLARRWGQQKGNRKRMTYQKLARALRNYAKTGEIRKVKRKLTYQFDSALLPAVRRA
# Method in brief: as §1
# ELK3 = target: T6, ELK3 (Homo sapiens, UniProt P41970 1-407); details: protein: recombinant; tags: N-terminal GST; dsDNA, one strand shown
# T6 sequence: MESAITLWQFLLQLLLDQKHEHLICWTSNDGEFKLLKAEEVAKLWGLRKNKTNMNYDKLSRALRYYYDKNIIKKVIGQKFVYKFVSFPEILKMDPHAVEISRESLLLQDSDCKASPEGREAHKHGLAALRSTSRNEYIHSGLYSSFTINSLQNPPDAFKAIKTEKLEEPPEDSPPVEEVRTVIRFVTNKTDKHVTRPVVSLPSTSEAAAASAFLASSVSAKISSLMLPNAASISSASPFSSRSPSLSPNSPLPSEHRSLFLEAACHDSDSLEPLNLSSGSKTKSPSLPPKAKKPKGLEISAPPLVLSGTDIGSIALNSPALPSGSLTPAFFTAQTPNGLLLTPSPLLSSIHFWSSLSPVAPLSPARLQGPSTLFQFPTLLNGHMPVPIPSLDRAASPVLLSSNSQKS
# Method in brief: as §1
# FEV = target: T7, FEV (Homo sapiens, UniProt Q99581 1-238); details: protein: recombinant; tags: N-terminal GST; dsDNA, one strand shown
# T7 sequence: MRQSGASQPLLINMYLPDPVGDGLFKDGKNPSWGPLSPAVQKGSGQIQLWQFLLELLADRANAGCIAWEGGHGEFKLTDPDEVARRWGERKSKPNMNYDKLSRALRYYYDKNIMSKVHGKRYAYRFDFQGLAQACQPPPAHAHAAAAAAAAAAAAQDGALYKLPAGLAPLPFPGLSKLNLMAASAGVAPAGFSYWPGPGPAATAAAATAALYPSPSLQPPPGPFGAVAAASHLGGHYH
# Method in brief: as §1
# ETV5 = ETV5 (Homo sapiens, UniProt P41161 1-510); details: protein: recombinant; tags: N-terminal GST; dsDNA, one strand shown
# ETV5, sequence (P41161 whole entry): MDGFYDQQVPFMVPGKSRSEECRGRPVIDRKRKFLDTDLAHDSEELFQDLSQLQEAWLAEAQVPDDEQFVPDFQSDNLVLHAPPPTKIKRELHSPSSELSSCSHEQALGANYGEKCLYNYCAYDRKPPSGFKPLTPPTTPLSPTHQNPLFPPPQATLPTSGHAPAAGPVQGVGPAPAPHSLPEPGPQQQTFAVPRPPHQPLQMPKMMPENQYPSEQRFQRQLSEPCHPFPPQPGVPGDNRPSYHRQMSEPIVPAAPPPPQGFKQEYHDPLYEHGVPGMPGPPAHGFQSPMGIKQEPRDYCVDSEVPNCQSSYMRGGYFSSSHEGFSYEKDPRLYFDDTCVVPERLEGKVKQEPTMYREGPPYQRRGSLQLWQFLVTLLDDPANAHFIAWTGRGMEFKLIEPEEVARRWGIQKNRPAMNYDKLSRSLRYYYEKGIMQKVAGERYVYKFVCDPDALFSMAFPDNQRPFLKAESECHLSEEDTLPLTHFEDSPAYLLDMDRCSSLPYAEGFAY
# Method in brief: as §1
# HSF1 = HSF1 (Homo sapiens, UniProt Q00613 1-529); details: protein: recombinant; tags: N-terminal GST; chain copies: 3; dsDNA, one strand shown
# HSF1, sequence (Q00613 whole entry): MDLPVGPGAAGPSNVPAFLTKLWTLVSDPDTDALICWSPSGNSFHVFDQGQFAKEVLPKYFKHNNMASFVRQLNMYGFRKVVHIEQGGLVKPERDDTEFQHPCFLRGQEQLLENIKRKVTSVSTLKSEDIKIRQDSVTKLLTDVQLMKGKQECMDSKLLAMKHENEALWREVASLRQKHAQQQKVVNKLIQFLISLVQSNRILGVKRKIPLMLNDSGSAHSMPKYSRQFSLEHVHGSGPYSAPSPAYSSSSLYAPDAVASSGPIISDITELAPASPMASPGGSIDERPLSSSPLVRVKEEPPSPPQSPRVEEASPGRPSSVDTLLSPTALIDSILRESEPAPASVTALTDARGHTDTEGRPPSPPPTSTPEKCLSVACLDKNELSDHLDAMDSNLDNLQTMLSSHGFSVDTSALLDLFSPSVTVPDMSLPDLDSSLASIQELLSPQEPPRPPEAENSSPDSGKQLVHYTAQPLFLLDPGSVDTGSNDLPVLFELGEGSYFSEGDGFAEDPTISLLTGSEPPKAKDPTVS
# Method in brief: as §1
# SPIC = target: T8, SPIC (Homo sapiens, UniProt Q8N5J4 1-248); details: protein: recombinant; tags: N-terminal GST; dsDNA, one strand shown
# T8 sequence: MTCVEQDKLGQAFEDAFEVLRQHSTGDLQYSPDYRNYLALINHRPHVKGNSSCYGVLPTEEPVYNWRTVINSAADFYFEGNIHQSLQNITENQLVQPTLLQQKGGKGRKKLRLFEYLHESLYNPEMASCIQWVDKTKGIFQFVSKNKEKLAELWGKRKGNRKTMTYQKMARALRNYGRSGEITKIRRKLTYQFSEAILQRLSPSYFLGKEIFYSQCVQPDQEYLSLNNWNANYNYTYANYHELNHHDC
# Method in brief: as §1
# ELF4 = ELF4 (Homo sapiens, UniProt Q99607 1-663); details: protein: recombinant; tags: N-terminal GST; dsDNA, one strand shown
# ELF4, sequence (Q99607 whole entry): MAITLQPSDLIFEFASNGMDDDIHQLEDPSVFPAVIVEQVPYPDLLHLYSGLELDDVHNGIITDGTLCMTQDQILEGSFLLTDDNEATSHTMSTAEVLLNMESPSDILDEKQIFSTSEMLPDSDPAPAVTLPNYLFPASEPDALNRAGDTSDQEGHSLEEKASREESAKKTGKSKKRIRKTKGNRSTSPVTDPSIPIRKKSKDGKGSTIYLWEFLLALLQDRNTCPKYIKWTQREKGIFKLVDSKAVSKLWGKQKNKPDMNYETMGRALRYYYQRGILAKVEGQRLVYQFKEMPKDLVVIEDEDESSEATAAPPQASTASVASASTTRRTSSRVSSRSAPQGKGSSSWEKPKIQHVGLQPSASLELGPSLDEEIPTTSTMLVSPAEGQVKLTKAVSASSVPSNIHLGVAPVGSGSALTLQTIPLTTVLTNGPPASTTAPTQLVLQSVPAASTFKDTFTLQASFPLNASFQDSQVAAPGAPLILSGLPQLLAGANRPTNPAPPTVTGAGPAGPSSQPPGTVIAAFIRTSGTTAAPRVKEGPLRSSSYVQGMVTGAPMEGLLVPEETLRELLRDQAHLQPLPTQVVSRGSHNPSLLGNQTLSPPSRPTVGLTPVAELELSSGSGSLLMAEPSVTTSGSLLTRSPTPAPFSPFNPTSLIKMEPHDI
# Method in brief: as §1
# ELK4 = target: T9, ELK4 (Homo sapiens, UniProt P28324-2 1-405); details: protein: recombinant; tags: N-terminal GST; dsDNA, one strand shown
# T9 sequence: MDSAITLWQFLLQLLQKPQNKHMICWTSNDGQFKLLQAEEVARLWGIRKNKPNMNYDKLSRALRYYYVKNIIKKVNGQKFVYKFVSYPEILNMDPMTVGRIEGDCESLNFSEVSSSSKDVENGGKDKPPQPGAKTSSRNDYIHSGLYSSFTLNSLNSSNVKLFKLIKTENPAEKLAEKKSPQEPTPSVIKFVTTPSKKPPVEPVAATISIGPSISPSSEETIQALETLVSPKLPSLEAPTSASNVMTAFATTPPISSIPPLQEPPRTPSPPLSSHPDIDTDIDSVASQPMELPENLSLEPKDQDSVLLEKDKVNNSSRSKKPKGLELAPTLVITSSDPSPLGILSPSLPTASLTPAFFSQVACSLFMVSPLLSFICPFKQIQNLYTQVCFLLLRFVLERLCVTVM
# Method in brief: as §1
# ETV2 = target: T10, ETV2 (Homo sapiens, UniProt O00321 1-342); details: protein: recombinant; tags: N-terminal GST; dsDNA, one strand shown
# T10 sequence: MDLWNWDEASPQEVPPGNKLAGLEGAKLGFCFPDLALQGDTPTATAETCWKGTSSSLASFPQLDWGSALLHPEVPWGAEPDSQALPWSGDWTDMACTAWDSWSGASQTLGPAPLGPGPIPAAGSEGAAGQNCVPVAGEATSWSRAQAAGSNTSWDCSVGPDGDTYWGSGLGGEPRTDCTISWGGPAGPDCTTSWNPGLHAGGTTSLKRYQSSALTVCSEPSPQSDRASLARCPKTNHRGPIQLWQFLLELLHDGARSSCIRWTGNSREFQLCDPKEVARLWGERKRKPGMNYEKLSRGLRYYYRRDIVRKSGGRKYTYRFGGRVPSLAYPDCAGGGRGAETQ
# Method in brief: as §1
# ELF3 = target: T11, ELF3 (Homo sapiens, UniProt P78545 1-371); details: protein: recombinant; tags: N-terminal GST; dsDNA, one strand shown
# T11 sequence: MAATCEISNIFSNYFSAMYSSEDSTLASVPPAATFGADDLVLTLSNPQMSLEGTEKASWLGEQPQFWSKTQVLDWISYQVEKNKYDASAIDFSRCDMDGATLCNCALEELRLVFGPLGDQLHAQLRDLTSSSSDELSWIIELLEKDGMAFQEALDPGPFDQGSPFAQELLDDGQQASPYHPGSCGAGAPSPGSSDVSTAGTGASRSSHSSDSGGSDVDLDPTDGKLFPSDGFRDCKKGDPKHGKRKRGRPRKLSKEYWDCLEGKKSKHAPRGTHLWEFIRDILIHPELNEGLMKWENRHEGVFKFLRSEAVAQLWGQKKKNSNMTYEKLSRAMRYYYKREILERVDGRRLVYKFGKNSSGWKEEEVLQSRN
# Method in brief: as §1
# CRX = CRX (Homo sapiens, UniProt O43186 1-299); details: protein: recombinant; tags: N-terminal GST; dsDNA, one strand shown
# CRX, sequence (O43186 whole entry): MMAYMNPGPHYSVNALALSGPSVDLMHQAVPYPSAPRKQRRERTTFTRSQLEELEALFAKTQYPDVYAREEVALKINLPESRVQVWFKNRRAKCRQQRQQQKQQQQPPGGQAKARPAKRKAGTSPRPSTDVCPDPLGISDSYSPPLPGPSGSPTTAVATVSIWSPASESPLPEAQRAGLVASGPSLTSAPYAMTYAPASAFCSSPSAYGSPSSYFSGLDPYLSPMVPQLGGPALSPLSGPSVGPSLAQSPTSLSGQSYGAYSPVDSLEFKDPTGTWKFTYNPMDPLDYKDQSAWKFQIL
# Method in brief: as §1
# ETV1 = ETV1 (Homo sapiens, UniProt P50549 1-477); details: protein: recombinant; tags: N-terminal GST; dsDNA, one strand shown
# ETV1, sequence (P50549 whole entry): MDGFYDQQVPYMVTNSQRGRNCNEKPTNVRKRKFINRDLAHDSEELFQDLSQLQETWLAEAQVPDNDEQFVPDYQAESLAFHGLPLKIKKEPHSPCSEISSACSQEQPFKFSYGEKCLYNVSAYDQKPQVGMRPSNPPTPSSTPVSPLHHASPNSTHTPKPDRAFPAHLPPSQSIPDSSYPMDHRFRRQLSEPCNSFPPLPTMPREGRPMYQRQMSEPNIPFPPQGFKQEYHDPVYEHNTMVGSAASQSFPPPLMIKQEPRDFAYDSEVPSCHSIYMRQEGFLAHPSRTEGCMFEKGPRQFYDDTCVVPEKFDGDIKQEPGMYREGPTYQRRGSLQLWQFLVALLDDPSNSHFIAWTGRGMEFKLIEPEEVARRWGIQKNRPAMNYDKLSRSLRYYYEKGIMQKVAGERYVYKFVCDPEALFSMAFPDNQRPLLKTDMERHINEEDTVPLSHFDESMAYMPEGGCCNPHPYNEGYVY
# Method in brief: as §1
sequence,measurement,setting,value
ATCTGG,binding signal,FLI1,"1.19 fold enrichment (6-mer frequency, TF over GST control)"
same,binding signal,ELK1,"1.01 fold enrichment (6-mer frequency, TF over GST control)"
same,binding signal,GABPA,"1.17 fold enrichment (6-mer frequency, TF over GST control)"
same,binding signal,ERG,"1.14 fold enrichment (6-mer frequency, TF over GST control)"
same,binding signal,ELF1,"1.18 fold enrichment (6-mer frequency, TF over GST control)"
same,binding signal,EHF,"1.12 fold enrichment (6-mer frequency, TF over GST control)"
same,binding signal,SPI1,"1.12 fold enrichment (6-mer frequency, TF over GST control)"
same,binding signal,SPIB,"1.14 fold enrichment (6-mer frequency, TF over GST control)"
same,binding signal,ELK3,"1.09 fold enrichment (6-mer frequency, TF over GST control)"
same,binding signal,FEV,"1.23 fold enrichment (6-mer frequency, TF over GST control)"
same,binding signal,ETV5,"1.11 fold enrichment (6-mer frequency, TF over GST control)"
same,binding signal,HSF1,"2.08 fold enrichment (6-mer frequency, TF over GST control)"
same,binding signal,SPIC,"1.1 fold enrichment (6-mer frequency, TF over GST control)"
same,binding signal,ELF4,"1.22 fold enrichment (6-mer frequency, TF over GST control)"
same,binding signal,ELK4,"1.31 fold enrichment (6-mer frequency, TF over GST control)"
same,binding signal,ETV2,"1.23 fold enrichment (6-mer frequency, TF over GST control)"
same,binding signal,ELF3,"1.23 fold enrichment (6-mer frequency, TF over GST control)"
same,binding signal,CRX,"1.65 fold enrichment (6-mer frequency, TF over GST control)"
same,binding signal,ETV1,"1.24 fold enrichment (6-mer frequency, TF over GST control)"
